Laboratory results reported in ChEMBL document CHEMBL1961873, “Compounds: GSK PKIS; Assays: Nanosyn kinase panel” (2012).

Experiments:
[1] = biological target: T1, Mitogen-activated protein kinase 12 (Homo sapiens) (UniProt P53778); details: at 1 µM;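 note: values are averaged p38gamma kinase inhibition readings, compounds tested at 1 µM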
T1 sequence (whole entry): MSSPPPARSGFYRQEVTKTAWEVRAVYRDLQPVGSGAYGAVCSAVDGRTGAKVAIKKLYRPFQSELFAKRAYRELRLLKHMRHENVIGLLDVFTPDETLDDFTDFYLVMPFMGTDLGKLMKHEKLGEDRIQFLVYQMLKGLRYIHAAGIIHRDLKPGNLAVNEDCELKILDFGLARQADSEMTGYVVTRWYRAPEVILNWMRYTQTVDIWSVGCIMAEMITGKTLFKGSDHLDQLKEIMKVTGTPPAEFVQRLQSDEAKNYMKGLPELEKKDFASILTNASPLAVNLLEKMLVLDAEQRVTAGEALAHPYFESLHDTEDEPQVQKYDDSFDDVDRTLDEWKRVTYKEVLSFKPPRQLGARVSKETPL

[2] = biological target: SRSF protein kinase 1 (Homo sapiens) (UniProt Q96SB4); details: at 0.1 µM
Sequence of SRSF protein kinase 1 (Homo sapiens) (Q96SB4 whole entry, canonical isoform): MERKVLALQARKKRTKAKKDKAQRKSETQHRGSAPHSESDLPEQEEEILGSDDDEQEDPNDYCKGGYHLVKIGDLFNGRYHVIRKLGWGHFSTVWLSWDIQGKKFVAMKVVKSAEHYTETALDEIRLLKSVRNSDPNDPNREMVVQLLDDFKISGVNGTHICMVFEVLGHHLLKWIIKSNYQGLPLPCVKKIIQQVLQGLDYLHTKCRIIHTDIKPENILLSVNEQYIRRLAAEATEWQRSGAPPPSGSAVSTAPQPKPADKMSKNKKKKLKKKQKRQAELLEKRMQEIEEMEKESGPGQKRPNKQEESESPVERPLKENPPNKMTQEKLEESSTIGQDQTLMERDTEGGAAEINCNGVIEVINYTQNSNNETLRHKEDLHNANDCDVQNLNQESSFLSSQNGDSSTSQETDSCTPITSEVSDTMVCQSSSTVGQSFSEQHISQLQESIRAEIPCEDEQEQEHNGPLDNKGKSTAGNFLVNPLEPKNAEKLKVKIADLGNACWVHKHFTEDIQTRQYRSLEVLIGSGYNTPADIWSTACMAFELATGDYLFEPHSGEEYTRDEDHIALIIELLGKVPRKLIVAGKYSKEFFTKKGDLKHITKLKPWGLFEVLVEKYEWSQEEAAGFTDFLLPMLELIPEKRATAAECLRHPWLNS

[3] = biological target: SRSF protein kinase 1 (Homo sapiens) (UniProt Q96SB4); details: at 1 µM
[4] = biological target: Phosphatidylinositol 4,5-bisphosphate 3-kinase catalytic subunit alpha isoform (Homo sapiens) (UniProt P42336); details: at 0.1 µM
Sequence of Phosphatidylinositol 4,5-bisphosphate 3-kinase catalytic subunit alpha isoform (Homo sapiens) (P42336 whole entry, canonical isoform): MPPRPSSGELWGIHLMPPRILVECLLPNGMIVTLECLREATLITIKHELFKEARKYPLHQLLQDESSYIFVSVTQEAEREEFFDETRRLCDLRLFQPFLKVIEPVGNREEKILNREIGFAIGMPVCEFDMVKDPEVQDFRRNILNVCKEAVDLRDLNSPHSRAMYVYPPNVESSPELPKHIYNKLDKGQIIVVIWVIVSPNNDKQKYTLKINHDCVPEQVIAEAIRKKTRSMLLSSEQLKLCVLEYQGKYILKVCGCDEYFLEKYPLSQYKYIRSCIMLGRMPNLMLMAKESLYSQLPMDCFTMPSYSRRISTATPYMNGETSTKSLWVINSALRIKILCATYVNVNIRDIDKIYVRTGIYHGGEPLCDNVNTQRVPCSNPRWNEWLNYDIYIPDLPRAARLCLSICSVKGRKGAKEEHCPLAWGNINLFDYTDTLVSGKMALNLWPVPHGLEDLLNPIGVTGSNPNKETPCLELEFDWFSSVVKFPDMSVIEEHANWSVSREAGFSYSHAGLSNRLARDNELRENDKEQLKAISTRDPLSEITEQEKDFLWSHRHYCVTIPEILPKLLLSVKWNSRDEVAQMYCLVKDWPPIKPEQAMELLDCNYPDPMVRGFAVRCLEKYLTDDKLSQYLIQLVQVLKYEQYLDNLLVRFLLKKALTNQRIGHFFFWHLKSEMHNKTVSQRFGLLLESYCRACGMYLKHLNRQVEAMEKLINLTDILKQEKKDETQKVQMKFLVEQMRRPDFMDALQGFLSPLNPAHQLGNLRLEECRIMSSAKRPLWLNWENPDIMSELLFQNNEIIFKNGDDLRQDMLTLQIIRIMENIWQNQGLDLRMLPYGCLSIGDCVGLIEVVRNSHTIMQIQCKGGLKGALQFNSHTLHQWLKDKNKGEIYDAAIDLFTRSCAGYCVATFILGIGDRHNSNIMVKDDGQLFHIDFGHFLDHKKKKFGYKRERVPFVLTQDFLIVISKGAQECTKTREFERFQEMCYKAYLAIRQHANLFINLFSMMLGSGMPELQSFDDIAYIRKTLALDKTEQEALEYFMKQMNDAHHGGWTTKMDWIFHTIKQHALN

[5] = biological target: Phosphatidylinositol 4,5-bisphosphate 3-kinase catalytic subunit alpha isoform (Homo sapiens) (UniProt P42336); details: at 1 µM
[6] = biological target: T2, Phosphatidylinositol 4,5-bisphosphate 3-kinase catalytic subunit delta isoform (Homo sapiens) (UniProt O00329); details: at 0.1 µM
T2 sequence (whole entry): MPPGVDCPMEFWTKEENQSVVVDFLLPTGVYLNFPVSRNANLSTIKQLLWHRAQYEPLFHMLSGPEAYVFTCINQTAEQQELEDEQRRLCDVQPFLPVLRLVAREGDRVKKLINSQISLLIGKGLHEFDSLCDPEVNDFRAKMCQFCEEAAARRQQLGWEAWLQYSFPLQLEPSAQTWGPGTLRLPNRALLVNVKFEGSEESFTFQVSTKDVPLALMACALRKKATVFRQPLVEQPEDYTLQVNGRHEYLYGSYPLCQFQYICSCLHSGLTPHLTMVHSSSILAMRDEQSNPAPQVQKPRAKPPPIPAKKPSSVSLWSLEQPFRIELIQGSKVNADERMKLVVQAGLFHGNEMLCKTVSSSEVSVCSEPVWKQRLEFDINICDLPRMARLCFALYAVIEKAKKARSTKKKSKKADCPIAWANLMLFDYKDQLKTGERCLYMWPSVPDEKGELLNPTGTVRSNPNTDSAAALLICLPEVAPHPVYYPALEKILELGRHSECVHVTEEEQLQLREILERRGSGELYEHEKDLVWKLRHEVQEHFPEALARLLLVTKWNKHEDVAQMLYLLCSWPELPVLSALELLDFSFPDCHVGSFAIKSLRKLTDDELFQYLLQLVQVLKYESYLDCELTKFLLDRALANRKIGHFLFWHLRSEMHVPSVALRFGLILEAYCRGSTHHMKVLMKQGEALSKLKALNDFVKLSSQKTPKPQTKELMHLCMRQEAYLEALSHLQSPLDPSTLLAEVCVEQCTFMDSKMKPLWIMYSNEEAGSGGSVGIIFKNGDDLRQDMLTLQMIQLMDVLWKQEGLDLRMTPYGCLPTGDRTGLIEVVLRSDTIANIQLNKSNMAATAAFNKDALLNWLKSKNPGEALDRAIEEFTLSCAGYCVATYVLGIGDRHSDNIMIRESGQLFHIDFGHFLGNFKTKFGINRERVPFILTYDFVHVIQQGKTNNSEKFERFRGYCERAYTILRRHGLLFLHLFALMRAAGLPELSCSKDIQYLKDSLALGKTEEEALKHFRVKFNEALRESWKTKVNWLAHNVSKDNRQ

[7] = biological target: T2, Phosphatidylinositol 4,5-bisphosphate 3-kinase catalytic subunit delta isoform (Homo sapiens); details: at 1 µM
[8] = biological target: Phosphatidylinositol 4-kinase beta (Homo sapiens) (UniProt Q9UBF8); details: at 0.1 µM
Sequence of Phosphatidylinositol 4-kinase beta (Homo sapiens) (Q9UBF8 2-816 limits assumed): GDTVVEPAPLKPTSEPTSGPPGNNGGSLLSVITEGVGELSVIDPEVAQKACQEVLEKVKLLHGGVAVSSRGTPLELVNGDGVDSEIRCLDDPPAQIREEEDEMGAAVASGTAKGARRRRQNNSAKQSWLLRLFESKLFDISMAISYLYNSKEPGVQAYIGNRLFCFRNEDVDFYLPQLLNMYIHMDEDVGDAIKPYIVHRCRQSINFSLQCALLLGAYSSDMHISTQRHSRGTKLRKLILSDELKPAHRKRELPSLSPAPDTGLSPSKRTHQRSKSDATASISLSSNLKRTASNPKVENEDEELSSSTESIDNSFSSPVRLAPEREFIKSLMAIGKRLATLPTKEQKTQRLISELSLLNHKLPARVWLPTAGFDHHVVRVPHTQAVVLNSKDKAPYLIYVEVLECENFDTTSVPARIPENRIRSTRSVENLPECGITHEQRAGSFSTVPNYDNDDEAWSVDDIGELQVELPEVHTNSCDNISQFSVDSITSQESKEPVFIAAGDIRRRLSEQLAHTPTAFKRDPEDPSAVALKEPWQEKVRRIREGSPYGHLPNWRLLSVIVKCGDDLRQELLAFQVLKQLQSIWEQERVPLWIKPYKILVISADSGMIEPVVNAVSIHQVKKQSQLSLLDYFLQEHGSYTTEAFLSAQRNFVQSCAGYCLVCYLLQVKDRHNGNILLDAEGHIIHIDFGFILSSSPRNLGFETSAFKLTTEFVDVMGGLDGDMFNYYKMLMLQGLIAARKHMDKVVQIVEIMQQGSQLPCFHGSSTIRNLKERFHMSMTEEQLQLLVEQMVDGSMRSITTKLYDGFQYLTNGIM

[9] = biological target: Phosphatidylinositol 4-kinase beta (Homo sapiens) (UniProt Q9UBF8); details: at 1 µM
[10] = biological target: Sphingosine kinase 1 (Homo sapiens) (UniProt Q9NYA1); details: at 0.1 µM
Sequence of Sphingosine kinase 1 (Homo sapiens) (Q9NYA1 whole entry): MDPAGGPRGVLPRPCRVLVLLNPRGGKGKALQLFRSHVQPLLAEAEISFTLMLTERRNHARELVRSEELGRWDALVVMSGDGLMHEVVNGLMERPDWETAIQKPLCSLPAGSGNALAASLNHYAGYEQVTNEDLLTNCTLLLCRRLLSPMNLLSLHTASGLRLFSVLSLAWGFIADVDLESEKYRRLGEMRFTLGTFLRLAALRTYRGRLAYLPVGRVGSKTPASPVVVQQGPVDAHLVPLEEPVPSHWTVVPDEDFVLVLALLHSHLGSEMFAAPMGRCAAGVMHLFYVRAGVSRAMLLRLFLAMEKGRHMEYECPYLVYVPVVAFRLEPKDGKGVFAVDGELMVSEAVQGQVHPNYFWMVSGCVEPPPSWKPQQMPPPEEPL

[11] = biological target: Sphingosine kinase 1 (Homo sapiens) (UniProt Q9NYA1); details: at 1 µM
[12] = biological target: T3, Sphingosine kinase 2 (Homo sapiens) (UniProt Q9NRA0); details: at 0.1 µM
T3 sequence (whole entry): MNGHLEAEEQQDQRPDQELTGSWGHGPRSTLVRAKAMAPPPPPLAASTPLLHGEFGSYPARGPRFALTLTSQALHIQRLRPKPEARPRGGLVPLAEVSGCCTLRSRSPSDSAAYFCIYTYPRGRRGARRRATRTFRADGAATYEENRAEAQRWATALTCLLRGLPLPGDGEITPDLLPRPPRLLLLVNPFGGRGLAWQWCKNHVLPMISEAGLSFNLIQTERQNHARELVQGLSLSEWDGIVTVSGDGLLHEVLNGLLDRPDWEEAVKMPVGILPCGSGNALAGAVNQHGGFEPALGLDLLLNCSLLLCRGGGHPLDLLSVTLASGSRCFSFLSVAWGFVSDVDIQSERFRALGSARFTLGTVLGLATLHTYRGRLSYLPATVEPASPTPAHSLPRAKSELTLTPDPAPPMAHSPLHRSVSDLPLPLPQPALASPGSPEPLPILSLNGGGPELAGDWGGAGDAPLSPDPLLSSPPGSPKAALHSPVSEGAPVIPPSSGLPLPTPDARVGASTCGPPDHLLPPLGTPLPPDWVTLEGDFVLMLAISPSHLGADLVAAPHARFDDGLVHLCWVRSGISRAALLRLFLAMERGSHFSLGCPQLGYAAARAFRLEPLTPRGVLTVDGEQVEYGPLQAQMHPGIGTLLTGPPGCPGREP

[13] = biological target: T3, Sphingosine kinase 2 (Homo sapiens); details: at 1 µM
[14] = biological target: Casein kinase II subunit alpha (Homo sapiens) (UniProt P68400); details: at 0.1 µM
Sequence of Casein kinase II subunit alpha (Homo sapiens) (P68400 whole entry, looked up): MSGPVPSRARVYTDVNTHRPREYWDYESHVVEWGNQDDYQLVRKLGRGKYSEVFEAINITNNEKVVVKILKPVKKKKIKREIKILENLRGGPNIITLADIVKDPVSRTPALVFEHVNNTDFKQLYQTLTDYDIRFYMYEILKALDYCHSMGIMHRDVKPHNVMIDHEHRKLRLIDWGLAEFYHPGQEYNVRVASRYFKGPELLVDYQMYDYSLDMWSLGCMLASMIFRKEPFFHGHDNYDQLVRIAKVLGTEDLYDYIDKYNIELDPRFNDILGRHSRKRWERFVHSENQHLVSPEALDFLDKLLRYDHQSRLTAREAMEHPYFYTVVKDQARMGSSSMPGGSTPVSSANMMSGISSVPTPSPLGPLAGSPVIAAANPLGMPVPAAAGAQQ

[15] = biological target: Casein kinase II subunit alpha (Homo sapiens) (UniProt P68400); details: at 1 µM
[16] = biological target: T4, Inhibitor of nuclear factor kappa-B kinase subunit alpha (Homo sapiens) (UniProt O15111); details: at 0.1 µM
T4 sequence (whole entry): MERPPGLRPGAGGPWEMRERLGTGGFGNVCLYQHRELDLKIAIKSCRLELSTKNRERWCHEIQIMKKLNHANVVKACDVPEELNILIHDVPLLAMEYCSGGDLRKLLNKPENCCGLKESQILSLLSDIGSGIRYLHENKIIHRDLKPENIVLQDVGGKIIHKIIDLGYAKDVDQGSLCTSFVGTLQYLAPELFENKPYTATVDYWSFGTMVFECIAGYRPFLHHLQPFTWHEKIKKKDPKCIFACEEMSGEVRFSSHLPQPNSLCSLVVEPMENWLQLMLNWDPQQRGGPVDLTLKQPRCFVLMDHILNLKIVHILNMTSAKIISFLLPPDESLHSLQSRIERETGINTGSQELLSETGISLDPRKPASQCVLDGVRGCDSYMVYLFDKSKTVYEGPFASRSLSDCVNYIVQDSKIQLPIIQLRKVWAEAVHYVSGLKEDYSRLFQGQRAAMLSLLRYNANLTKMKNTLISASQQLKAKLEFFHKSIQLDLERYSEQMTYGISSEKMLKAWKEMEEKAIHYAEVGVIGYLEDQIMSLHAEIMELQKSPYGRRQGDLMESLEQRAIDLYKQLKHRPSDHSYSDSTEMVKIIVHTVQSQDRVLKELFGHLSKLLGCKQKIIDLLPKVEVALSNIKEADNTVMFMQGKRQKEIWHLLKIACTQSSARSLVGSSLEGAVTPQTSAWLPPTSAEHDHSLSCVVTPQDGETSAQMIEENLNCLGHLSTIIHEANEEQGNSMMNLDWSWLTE

[17] = biological target: T4, Inhibitor of nuclear factor kappa-B kinase subunit alpha (Homo sapiens); details: at 1 µM
[18] = biological target: T5, Inhibitor of nuclear factor kappa-B kinase subunit beta (Homo sapiens) (UniProt O14920); details: at 0.1 µM
T5 sequence (whole entry): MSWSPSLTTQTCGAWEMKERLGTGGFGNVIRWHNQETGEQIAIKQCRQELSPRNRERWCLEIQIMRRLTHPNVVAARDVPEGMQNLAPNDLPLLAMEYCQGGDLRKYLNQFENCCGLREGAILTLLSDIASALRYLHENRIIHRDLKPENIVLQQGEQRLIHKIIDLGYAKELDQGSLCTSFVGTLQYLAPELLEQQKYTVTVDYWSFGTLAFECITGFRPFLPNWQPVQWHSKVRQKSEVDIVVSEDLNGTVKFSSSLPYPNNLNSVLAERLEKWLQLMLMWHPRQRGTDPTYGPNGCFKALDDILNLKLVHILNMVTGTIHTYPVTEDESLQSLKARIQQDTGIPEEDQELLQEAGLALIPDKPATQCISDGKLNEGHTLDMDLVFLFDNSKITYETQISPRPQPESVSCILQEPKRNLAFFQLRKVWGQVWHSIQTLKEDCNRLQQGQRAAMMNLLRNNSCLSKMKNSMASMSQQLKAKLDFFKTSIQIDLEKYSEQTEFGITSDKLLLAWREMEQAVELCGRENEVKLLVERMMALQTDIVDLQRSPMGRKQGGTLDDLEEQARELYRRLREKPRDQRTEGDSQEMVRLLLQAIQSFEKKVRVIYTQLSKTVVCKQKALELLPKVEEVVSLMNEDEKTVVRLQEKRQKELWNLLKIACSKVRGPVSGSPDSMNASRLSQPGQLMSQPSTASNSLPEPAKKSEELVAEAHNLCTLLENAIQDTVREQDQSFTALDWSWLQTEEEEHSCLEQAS

[19] = biological target: T5, Inhibitor of nuclear factor kappa-B kinase subunit beta (Homo sapiens); details: at 1 µM
[20] = biological target: T6, Inhibitor of nuclear factor kappa-B kinase subunit epsilon (Homo sapiens) (UniProt Q14164); details: at 0.1 µM;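 note: mean inhibition of IKKε reported, from the GSK PKIS dataset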
T6 sequence (whole entry): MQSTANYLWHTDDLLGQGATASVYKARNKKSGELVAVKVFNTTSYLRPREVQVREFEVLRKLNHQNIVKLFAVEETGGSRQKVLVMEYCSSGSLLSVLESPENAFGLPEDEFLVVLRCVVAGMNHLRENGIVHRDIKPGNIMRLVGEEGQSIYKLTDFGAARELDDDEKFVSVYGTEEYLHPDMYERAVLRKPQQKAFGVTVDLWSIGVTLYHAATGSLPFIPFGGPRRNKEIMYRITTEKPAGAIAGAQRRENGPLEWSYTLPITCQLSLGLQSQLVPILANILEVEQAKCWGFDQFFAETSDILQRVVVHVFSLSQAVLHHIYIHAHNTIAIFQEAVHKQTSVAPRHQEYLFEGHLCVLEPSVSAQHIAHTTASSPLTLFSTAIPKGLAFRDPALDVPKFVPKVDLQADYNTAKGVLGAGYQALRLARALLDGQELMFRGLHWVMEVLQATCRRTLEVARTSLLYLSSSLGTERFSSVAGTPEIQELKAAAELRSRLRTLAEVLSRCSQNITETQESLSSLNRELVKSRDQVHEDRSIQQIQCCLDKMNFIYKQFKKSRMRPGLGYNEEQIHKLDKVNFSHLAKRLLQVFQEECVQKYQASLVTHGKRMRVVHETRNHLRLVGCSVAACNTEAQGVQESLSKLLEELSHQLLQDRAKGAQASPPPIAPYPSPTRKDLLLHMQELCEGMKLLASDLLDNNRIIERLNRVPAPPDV

Compound | inhibition [1] [%] | inhibition [2] [%] | inhibition [3] [%] | inhibition [4] [%] | inhibition [5] [%] | inhibition [6] [%] | inhibition [7] [%] | inhibition [8] [%] | inhibition [9] [%] | inhibition [10] [%] | inhibition [11] [%] | inhibition [12] [%] | inhibition [13] [%] | inhibition [14] [%] | inhibition [15] [%] | inhibition [16] [%] | inhibition [17] [%] | inhibition [18] [%] | inhibition [19] [%] | inhibition [20] [%]
COc1ccc(-c2cc(-c3c[nH]nc3-c3ccccn3)ccn2)cc1 | 2.33 | -1.02 | 2.7 | 3.47 | 1.91 | -0.37 | 0.72 | 2.38 | 2.14 | 1.57 | 0.76 | -1.45 | -1.01 | 5.84 | 8.65 | -3.06 | 10.5 | 7.11 | 8.08 | 7.81
O=C(Nc1n[nH]c2cc(-c3ccc(F)cc3)ccc12)C1CC1 | 2.53 | -1.78 | -2.19 | 5.93 | 9.6 | 7.39 | 10.8 | 3.38 | -2.55 | 2.17 | 0.32 | 0.15 | -0.37 | 2.04 | 0.79 | 4.81 | -0.71 | 4.46 | 2.08 | 4.25
c1cc(-c2cnn3nc(N4CCOCC4)ccc23)nc(NC2CC2)n1 | 13.6 | -1.17 | 1.29 | 2.09 | 6.22 | 1.85 | 4.21 | 0.77 | 21 | -1.93 | 0.41 | 0 | 1.66 | 1.46 | 7.14 | 6.71 | 15.7 | 3.81 | 5.82 | 2.67
CNC(=O)c1cc(-c2ccc(F)cc2)cc(-c2ccc(S(=O)(=O)N3CCCC3)cc2)c1N | 2.47 | -2.58 | -1.56 | 2.34 | 1.39 | 0.79 | 1.11 | -2.09 | 1.93 | -0.85 | -1.82 | -0.5 | -0.63 | 15.5 | 3.05 | 7.04 | 4.67 | 5.48 | 5.18 | 2.88
CCn1c(-c2nonc2N)nc2c(C#CC(C)(C)O)nc(OC[C@H](N)c3ccccc3)cc21 | 3.95 | -2.57 | -1.89 | 1.03 | 1.06 | 0.44 | 1.52 | -2.33 | 0.6 | 0.65 | 0.93 | -0.49 | 0 | 1.82 | 4.54 | 3.2 | 2.58 | 1.71 | 4.92 | 8.21
COc1cc(Nc2nccc(Nc3ccc4c(C)n[nH]c4c3)n2)cc(OC)c1OC | 1.69 | -2.15 | -3.51 | 1.57 | 3.03 | 2.45 | 21.3 | 3.96 | 4.89 | -0.37 | 1.98 | -1.28 | 0.88 | 0.37 | 0.29 | 2.2 | -0.92 | 3.27 | 17 | 0.88
O=S(=O)(CCNCc1ccc(-c2ccc3ncnc(Nc4ccc(OCc5cccc(F)c5)c(Cl)c4)c3c2)o1)c1ccccc1 | 5.41 | -1.17 | -1.46 | 5.28 | 5.59 | 0.47 | 6.33 | -6.34 | -9.91 | 1.07 | -5.05 | -0.55 | 0.69 | 10.6 | 5.49 | 2.96 | -0.88 | 6.77 | 7.07 | 12
